Compound activity deposited in PubChem by several laboratories.
Shown are actives, neighbours in structure and some others; about 4.7% of the full set was active somewhere.
TROY signal inh: TROY signaling inhibition; inhibition, % at 10 µM; hit rate 0.98% among 360,000; Q293 LMP1-TROYcd NF-kB luciferase reporter, 4 h;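 active means compounds whose plate-normalised and pattern-corrected inhibition of the luciferase reporter signal at the single screening dose is 50% or more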
EBV LMP1 NFkB: reduces LMP1-driven NF-kappaB luciferase signal; hit rate 0.69% among 350,000; inhibition, % at 12.5 µM; LMP1-induced NF-kappaB luciferase reporter cells, luminescence; in the data active means inhibition above about 41%
TWEAK-Fn14 inh: blocks TWEAK-Fn14 interaction in a reporter cell assay; TWEAK-stimulated Fn14 reporter cells, luciferase luminescence, 8 h; inhibition, % at 10 µM; hit rate 2% among 360,000; in the data active means inhibition above about 50%
HSP90 refold inh: inhibitors of HSP90 luciferase refolding in rabbit reticulocyte lysate; luciferase refolding luminescence, 3 h; hit rate 0.91% among 290,000; inhibition, % at 5.6 µM;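 active means inhibition above the screen-wide mean plus 3 SD, computed separately per campaign, cut at about 16% in these data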;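 further: inhibitors lower the luminescence because luciferase stays unfolded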
HSF1 inh: HSF1 inhibition. NIH3T3-HGL HSE-luciferase, MG132-induced, luminescence 8 h; stronger effect = lower value. activity change, negative = inhibition, % at 7.5 µM (by protocol). hit rate 0.77% among 300,000. AID 2098;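 active means more than half of replicate wells show activity change below -50%, luminescence cut by over half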;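 further: luciferase reports HSF-1 transcriptional activity via heat shock element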
HSF-1 act: increases HSF-1 driven luciferase reporter signal; NIH3T3-HGL HSF-1 luciferase reporter, MG132, 8 h; 100% = twice DMSO control signal; activation, % at 9 µM; hit rate 1.7% among 300,000; AID 504408;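 active means mean replicate activation of at least 50% with a set share of replicates each reaching 50%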
A number is an active result.

Results for O=C1CS/C(=N\c2ccccn2)N1C1CCCCC1 ?
TROY signal inh: inactive; EBV LMP1 NFkB: inactive; TWEAK-Fn14 inh: 53.3; HSP90 refold inh: inactive; HSF1 inh: inactive; HSF-1 act: inactive

Results for Cc1nnc(NC(=O)c2sc3nc(-c4cccs4)cc(C(F)(F)F)c3c2N)s1 ?
TROY signal inh: 60.4; EBV LMP1 NFkB: inactive; TWEAK-Fn14 inh: 73.9; HSP90 refold inh: inactive; HSF1 inh: inactive; HSF-1 act: inactive

What do the screens show for `CC(=O)c1cnn(-c2ccccc2)c1C`?
TROY signal inh: inactive; EBV LMP1 NFkB: inactive; TWEAK-Fn14 inh: inactive; HSP90 refold inh: inactive; HSF1 inh: inactive; HSF-1 act: inactive

How did O=C(Cc1ccccc1)NC(Nc1ccccc1)C(Cl)(Cl)Cl (stereo not given) do in these assays?
TROY signal inh: inactive; EBV LMP1 NFkB: inactive; TWEAK-Fn14 inh: inactive; HSP90 refold inh: inactive; HSF1 inh: inactive; HSF-1 act: inactive

What do the screens show for `CCOc1ccccc1C(=O)Nc1ccc(C(=O)c2ccccc2)cc1`?
TROY signal inh: inactive; EBV LMP1 NFkB: inactive; TWEAK-Fn14 inh: inactive; HSP90 refold inh: inactive; HSF1 inh: inactive; HSF-1 act: inactive

Results for CCn1nccc1NC(=O)c1csc([C@@H]2C[C@H](O)[C@@H](CO)O2)n1 ?
TROY signal inh: inactive; TWEAK-Fn14 inh: inactive

What do the screens show for `O=C(/C(=C\c1ccccc1)c1nc2ccccc2[nH]1)c1ccc(Cl)cc1`?
TROY signal inh: inactive; EBV LMP1 NFkB: inactive; TWEAK-Fn14 inh: inactive; HSP90 refold inh: inactive; HSF1 inh: inactive; HSF-1 act: inactive

How did CCC(=O)Nc1cccc(NC(=S)NC(=O)c2ccc(C)cc2)c1 do in these assays?
TROY signal inh: inactive; EBV LMP1 NFkB: inactive; TWEAK-Fn14 inh: inactive; HSP90 refold inh: inactive; HSF1 inh: inactive; HSF-1 act: inactive

Results for CC(=O)N(O)c1ccc(C=Cc2ccccc2)cc1 ?
TROY signal inh: inactive; TWEAK-Fn14 inh: inactive

What do the screens show for `O=C(O)c1cccc(Nc2nc(N3CCOCC3)nc(N3CCOCC3)n2)c1`?
TROY signal inh: inactive; EBV LMP1 NFkB: inactive; TWEAK-Fn14 inh: inactive; HSP90 refold inh: inactive; HSF1 inh: inactive; HSF-1 act: inactive

How did COCCN1CCn2c(nc3cc([N+](=O)[O-])ccc32)C1 do in these assays?
TROY signal inh: 88.7; EBV LMP1 NFkB: inactive; TWEAK-Fn14 inh: 93.6; HSP90 refold inh: inactive

What do the screens show for `O=C1NC[C@@H](CCCCN2C[C@H](Cc3ccccc3)N(Cc3ccccc3)C(=O)C2=O)N(CCc2ccccc2)C1=O`?
TROY signal inh: inactive; TWEAK-Fn14 inh: inactive

Results for COc1cc(/C=C2\C(=O)N(c3ccc(NC(C)=O)cc3)N=C2c2ccccc2)ccc1O ?
TROY signal inh: inactive; EBV LMP1 NFkB: inactive; TWEAK-Fn14 inh: inactive; HSP90 refold inh: 16.3; HSF1 inh: inactive; HSF-1 act: inactive

Results for Cc1cccc(NC(=O)C(=O)NCCCc2ccccc2)c1 ?
HSP90 refold inh: inactive; HSF1 inh: inactive; HSF-1 act: 83

Results for COC(=O)c1cc(=O)nc(NN=Cc2ccc(OC)cc2)s1 ?
TROY signal inh: inactive; TWEAK-Fn14 inh: inactive

Results for O=C(CCNC(=O)c1ccc([N+](=O)[O-])cc1)Nc1cc(C(F)(F)F)ccc1N1CCOCC1 ?
TROY signal inh: inactive; EBV LMP1 NFkB: inactive; TWEAK-Fn14 inh: inactive

What do the screens show for `COc1ccc(-c2cc(C(=O)NCC3CCCCC3)[nH]n2)c(C)c1`?
TROY signal inh: inactive; TWEAK-Fn14 inh: inactive

What do the screens show for `Cc1ccc(CSc2nc3ncccc3[nH]2)cc1`?
TROY signal inh: inactive; EBV LMP1 NFkB: inactive; TWEAK-Fn14 inh: inactive; HSP90 refold inh: inactive; HSF1 inh: inactive; HSF-1 act: 77

Results for Cc1ccc(S(=O)(=O)N(C)C)cc1NC(=O)C(C)OC(=O)CC1CC2CCC1C2 (stereo not given) ?
TROY signal inh: inactive; EBV LMP1 NFkB: inactive; TWEAK-Fn14 inh: inactive

Results for CCOC(=O)C(=O)/C(C#N)=C/Nc1ccccc1 ?
TROY signal inh: inactive; EBV LMP1 NFkB: inactive; TWEAK-Fn14 inh: inactive; HSP90 refold inh: inactive; HSF1 inh: inactive; HSF-1 act: 52

How did COc1ccc(N=c2sc3ccccc3n2C)cc1 do in these assays?
TROY signal inh: inactive; EBV LMP1 NFkB: inactive; TWEAK-Fn14 inh: inactive; HSP90 refold inh: inactive; HSF1 inh: inactive; HSF-1 act: 54.7

What do the screens show for `Cc1cc(=O)n2c3ccccc3n(CC(O)CN3CCN(Cc4ccccc4)CC3)c2c1C#N` (stereo not given)?
TROY signal inh: inactive; EBV LMP1 NFkB: inactive; TWEAK-Fn14 inh: inactive; HSP90 refold inh: inactive; HSF1 inh: inactive; HSF-1 act: inactive

What do the screens show for `CCOc1ccc(NC(=S)Nc2ccc(C)c([N+](=O)[O-])c2)cc1`?
TROY signal inh: inactive; EBV LMP1 NFkB: inactive; TWEAK-Fn14 inh: inactive; HSP90 refold inh: 16.9; HSF1 inh: inactive; HSF-1 act: inactive

How did O=C(NCCCN1CCOCC1)c1ccc2c(c1)N(Cc1ccc(F)cc1)CCS2 do in these assays?
TROY signal inh: inactive; EBV LMP1 NFkB: inactive; TWEAK-Fn14 inh: inactive; HSP90 refold inh: inactive; HSF1 inh: inactive; HSF-1 act: inactive

What do the screens show for `CCOc1ccc(C(=O)NCc2ccncc2)cc1OCC`?
TROY signal inh: inactive; EBV LMP1 NFkB: inactive; TWEAK-Fn14 inh: inactive; HSP90 refold inh: inactive; HSF1 inh: -61; HSF-1 act: inactive

What do the screens show for `COc1c(C)cc(C(O)c2ncc(-c3ccccc3C)[nH]2)cc1C` (stereo not given)?
TROY signal inh: inactive; TWEAK-Fn14 inh: inactive

Results for Cc1cc(C(=O)N/N=C/c2cccnc2)n[nH]1 ?
TROY signal inh: inactive; EBV LMP1 NFkB: inactive; TWEAK-Fn14 inh: inactive; HSP90 refold inh: inactive; HSF1 inh: inactive; HSF-1 act: inactive

What do the screens show for `CCc1nc2ccc(C(=O)N3CCN(c4ccccc4)CC3)cn2c1N(C)CCCc1ccccc1`?
TROY signal inh: inactive; TWEAK-Fn14 inh: inactive

How did CCN(CC)c1ccc(NC(=O)CSc2nc3ccccc3c(=O)n2-c2cc(S(=O)(=O)N(C)C)ccc2C)cc1 do in these assays?
TROY signal inh: inactive; EBV LMP1 NFkB: inactive; TWEAK-Fn14 inh: inactive; HSP90 refold inh: 16; HSF1 inh: inactive; HSF-1 act: inactive

How did Cc1cc(S(=O)(=O)Nc2ccc(C(=O)NCC(C)(C)N3CCOCC3)cc2)ccc1F do in these assays?
TROY signal inh: inactive; EBV LMP1 NFkB: inactive; TWEAK-Fn14 inh: inactive; HSP90 refold inh: inactive; HSF1 inh: -68.5; HSF-1 act: inactive

How did CC1(C(=O)O)C=CC2(CCCCC2)N1C(=O)c1ccccc1 (stereo not given) do in these assays?
TROY signal inh: inactive; EBV LMP1 NFkB: inactive; TWEAK-Fn14 inh: inactive; HSP90 refold inh: inactive; HSF1 inh: inactive; HSF-1 act: inactive

What do the screens show for `CCCCCOC(=O)c1[nH]c2c(c1C)C(=O)C(C(=O)OC)C(C)C2` (stereo not given)?
TROY signal inh: inactive; EBV LMP1 NFkB: inactive; TWEAK-Fn14 inh: inactive; HSP90 refold inh: inactive; HSF1 inh: inactive; HSF-1 act: 76.2

Results for C=CCSc1nccc(-c2cc(Cl)sc2Cl)n1 ?
TROY signal inh: inactive; EBV LMP1 NFkB: 84; TWEAK-Fn14 inh: inactive; HSP90 refold inh: inactive; HSF1 inh: inactive; HSF-1 act: inactive
